Experimental data published in PubChem BioAssay (NCATS).
Inconclusive results are not listed. Calls of active or inactive are those of the source. The call rests on the fitted dose curve; in most records, active means well fitted curve in the direction sought with a large enough effect; inconclusive means small, poorly fitted or top-dose-only effect, or another doubt; inactive means no such curve, though single readings can be large; an effect the other way counts as inactive or inconclusive.

Legend:
[1] = target: Luciferin 4-monooxygenase (Photinus pyralis) (UniProt P08659); test: Biochemical firefly luciferase enzyme assay for NPC (AID 624030);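 further: purified P. pyralis luciferase at 10 nM with luciferin and ATP substrate; nearly all actives have a fitted effect of over 70% in size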
Chain of Luciferin 4-monooxygenase (Photinus pyralis) (P08659 whole entry, looked up): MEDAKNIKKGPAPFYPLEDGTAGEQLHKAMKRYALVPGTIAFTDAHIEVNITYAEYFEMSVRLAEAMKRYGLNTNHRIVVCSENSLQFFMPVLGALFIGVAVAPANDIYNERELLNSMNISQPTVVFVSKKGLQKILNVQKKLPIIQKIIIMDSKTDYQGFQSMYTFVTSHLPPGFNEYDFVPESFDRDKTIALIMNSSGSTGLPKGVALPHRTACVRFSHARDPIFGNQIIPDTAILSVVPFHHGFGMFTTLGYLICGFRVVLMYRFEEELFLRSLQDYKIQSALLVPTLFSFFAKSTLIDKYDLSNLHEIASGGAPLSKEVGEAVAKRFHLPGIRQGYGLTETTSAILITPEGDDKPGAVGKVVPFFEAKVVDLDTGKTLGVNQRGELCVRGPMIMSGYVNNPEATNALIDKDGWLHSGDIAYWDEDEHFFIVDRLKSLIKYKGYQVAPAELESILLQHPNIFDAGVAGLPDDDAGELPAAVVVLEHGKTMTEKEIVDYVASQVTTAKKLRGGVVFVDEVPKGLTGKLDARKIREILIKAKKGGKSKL
How it was run: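 Purified P. pyralis luciferase at 10 nM in 50 mM Tris Acetate (final), luminescence read within 5 minutes of enzyme addition to compounds. Activity normalised to PTC124 versus DMSO; concentration-response curves classed by r2, magnitude and activity.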

[2] = S16 Schwann cell viability assay (CellTiter-Glo assay) (AID 624031);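 further: cellular ATP luminescence as a viability measure; nearly all actives have a fitted effect of over 70% in size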
How it was run: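 Native S16 Schwann cells (rat), serum-containing medium, overnight attachment then 24 h drug exposure at 37 °C/5% CO2. CellTiter-Glo ATP signal; normalized to cell-free and vehicle wells.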

[3] = S16 Schwann cell PMP22 intronic element firefly luciferase assay (AID 624032); further: nearly all actives have a fitted effect of over 30% in size
How it was run: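 Rat S16 Schwann cells stably carrying firefly luciferase driven by a PMP22 intronic element, in 10% FBS, treated 24 h at 37 C. ONE-Glo luminescence normalized to PTC124 control and DMSO (0%); curves classed by r2, magnitude and activity.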

[4] = test system: AA1029; test: qHTS profiling for inhibitors of Plasmodium falciparum proliferation (AID 504749); further: nearly all actives have a fitted effect of over 60% in size; conditions: P. falciparum in erythrocytes, SYBR Green DNA, 72 h; series mostly up to 28.7 µM
How it was run: (§1)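 Each compound contacts P. falciparum-infected red blood cells for 72 h at 37 C; lysis buffer (Tris, EDTA, saponin, Triton X, SYBR Green I) is added and fluorescence measured next morning; values normalized to controls.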

[5] = test system: CP211; test: as above; conditions: P. falciparum in erythrocytes, SYBR Green DNA, 72 h; series mostly up to 28.7 µM
How it was run: as §1

[6] = test system: CP215; test: as above; conditions: P. falciparum in erythrocytes, SYBR Green DNA, 72 h; series mostly up to 28.7 µM
How it was run: as §1

[7] = test system: CP217; test: as above; conditions: P. falciparum in erythrocytes, SYBR Green DNA, 72 h; series mostly up to 28.7 µM
How it was run: as §1

[8] = test system: CP250; test: as above; conditions: P. falciparum in erythrocytes, SYBR Green DNA, 72 h; series mostly up to 28.7 µM
How it was run: as §1

[9] = test system: CP252; test: as above; conditions: P. falciparum in erythrocytes, SYBR Green DNA, 72 h; series mostly up to 28.7 µM
How it was run: as §1

[10] = test system: CP256; test: as above; conditions: P. falciparum in erythrocytes, SYBR Green DNA, 72 h; series mostly up to 28.7 µM
How it was run: as §1

[11] = test system: CP260; test: as above; conditions: P. falciparum in erythrocytes, SYBR Green DNA, 72 h; series mostly up to 28.7 µM
How it was run: as §1

[12] = test system: CP297; test: as above; conditions: P. falciparum in erythrocytes, SYBR Green DNA, 72 h; series mostly up to 28.7 µM
How it was run: as §1

[13] = test system: CP315; test: as above; conditions: P. falciparum in erythrocytes, SYBR Green DNA, 72 h; series mostly up to 28.7 µM
How it was run: as §1

[14] = test system: FAB9; test: as above; conditions: P. falciparum in erythrocytes, SYBR Green DNA, 72 h; series mostly up to 28.7 µM
How it was run: as §1

[15] = test system: ICS; test: as above; conditions: P. falciparum in erythrocytes, SYBR Green DNA, 72 h; series mostly up to 28.7 µM
How it was run: as §1

[16] = test system: JCK; test: as above; conditions: P. falciparum in erythrocytes, SYBR Green DNA, 72 h; series mostly up to 28.7 µM
How it was run: as §1

[17] = test system: N140; test: as above; conditions: P. falciparum in erythrocytes, SYBR Green DNA, 72 h; series mostly up to 28.7 µM
How it was run: as §1

[18] = test system: PC15; test: as above; conditions: P. falciparum in erythrocytes, SYBR Green DNA, 72 h; series mostly up to 28.7 µM
How it was run: as §1

[19] = test system: SC27B; test: as above; conditions: P. falciparum in erythrocytes, SYBR Green DNA, 72 h; series mostly up to 28.7 µM
How it was run: as §1

[20] = test system: TAB165; test: as above; conditions: P. falciparum in erythrocytes, SYBR Green DNA, 72 h; series mostly up to 28.7 µM
How it was run: as §1

Measured: Potency

CC(=O)[C@H]1CC[C@H]2C3CC=C4C[C@@H](O)CC[C@]4(C)C3CC[C@]12C (stereo not given in full)
inactive: all assays above
